The panel holds about 83,000 compounds, 20% with a hit somewhere; the sample as a whole holds those more often.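 Assay: single dose, 48 h. Readout: percent growth (0 = no net growth; negative = cell death). Active: <10.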 A number with no mark means an inactive call. The source made the active and inactive calls.

Test systems include NCI-H23 lung; NCI-H226 lung; NCI-H322M lung; HOP-62 NSCLC; NCI-H460 lung; NCI-H522 lung; A549/ATCC NSCLC; 786-0 renal; COLO 205 colon; DU-145 prostate; K-562 leukemia; MALME-3M melanoma; MDA-MB-231 breast; SF-268 CNS; SF-295 CNS; SF-539 CNS; UACC-257 melanoma; M14 melanoma; HCT-15 colon; RXF 393 renal.
Common to all, as to test: NCI-60 one-dose screen, 48 h (100 = growth as untreated, 0 = no growth, -100 = all killed)
Holding throughout (settings): 10 µM unless noted

Consider `COc1ccc2nc3cc(Cl)ccc3c(N3CCN(c4ccnc(Nc5ccc(F)cc5)n4)CC3)c2c1`, for which the growth in the test with NCI-H23 lung was 89.3%; in the test with NCI-H226 lung, 98.5%; in the test with NCI-H322M lung it was 97.7%; with HOP-62 NSCLC, 92.9%; in the test on NCI-H460 lung, 94%; in the test with NCI-H522 lung, -5.18% (active). In addition, the growth in the test with A549/ATCC NSCLC is 79.5%; in the test on 786-0 renal, 70.4%; in the test on COLO 205 colon, 108%; in the test on DU-145 prostate, 93.1%; in the test on K-562 leukemia, 43.1%; with MALME-3M melanoma it was 105%. Further, the growth was 58.4% with MDA-MB-231 breast; 79.2% with SF-268 CNS; 75.9% in the test on SF-295 CNS; 85.4% with SF-539 CNS; 105% with UACC-257 melanoma; 102% with M14 melanoma. Also, the growth in the test with HCT-15 colon is 48.3%.

Consider `O=C(N1CCC(CN=c2cc3n(-c4ccc(Cl)cc4)c4ccccc4nc-3cc2Nc2ccc(Cl)cc2)CC1)N1CC1`, for which the growth was -58.2% (active) in the test with NCI-H23 lung; 37.2% in the test on NCI-H226 lung; -54.3% (active) in the test with NCI-H322M lung; -85.2% (active) with HOP-62 NSCLC; -71.5% (active) in the test on NCI-H460 lung; -76.7% (active) with NCI-H522 lung. Moreover, the growth in the test with A549/ATCC NSCLC is -89.4% (active); in the test with 786-0 renal, -93.2% (active); with COLO 205 colon, -59% (active); with DU-145 prostate it was -95.3% (active); in the test with K-562 leukemia, -66.5% (active); in the test on MALME-3M melanoma, -72.5% (active). The growth with MDA-MB-231 breast is -56.9% (active); in the test with RXF 393 renal, -93.3% (active); with SF-268 CNS, -63.6% (active); with SF-539 CNS, -88% (active); with UACC-257 melanoma, -94.4% (active); in the test with M14 melanoma, -73.8% (active). Moreover, the growth in the test with HCT-15 colon is -36.8% (active).

As to `CCN(CC)c1ccc(N=Nc2cc(Cl)ccc2Cl)c(NC(=O)CCC(=O)O)c1`, the growth in the test with NCI-H23 lung was 101%; with NCI-H226 lung, 98.1%; in the test on NCI-H322M lung, 111%; in the test on HOP-62 NSCLC, 86.6%; in the test on NCI-H460 lung, 108%; in the test with NCI-H522 lung, 106%. The growth was 101% with A549/ATCC NSCLC; 108% in the test on 786-0 renal; 106% in the test with COLO 205 colon; 108% with DU-145 prostate; 98.8% in the test with K-562 leukemia; 91.8% in the test with MALME-3M melanoma. For the same compound, the growth is 81.4% in the test on MDA-MB-231 breast; 116% in the test with RXF 393 renal; 105% in the test with SF-268 CNS; 79.9% in the test on SF-539 CNS; 117% with UACC-257 melanoma; 101% in the test on M14 melanoma. For the same compound, the growth with HCT-15 colon is 89.5%.

In the case of `Cc1cc(NC(=O)c2ccc(N)cc2)ccc1N=Nc1ccc2c(O)c(N=Nc3ccc(Cl)c(S(=O)(=O)O)c3)c(S(=O)(=O)O)cc2c1`, the growth is 69.9% in the test on NCI-H23 lung; 81.9% in the test on NCI-H226 lung; 62.5% with NCI-H322M lung; 64.2% with HOP-62 NSCLC; 49.7% with NCI-H460 lung; 78.6% with NCI-H522 lung. For the same compound, the growth in the test on A549/ATCC NSCLC is 60.5%; in the test on 786-0 renal, 110%; in the test on COLO 205 colon, 117%; in the test with DU-145 prostate, 111%; with K-562 leukemia, 62.4%; with MALME-3M melanoma it was 105%. Moreover, the growth with MDA-MB-231 breast was 109%; in the test on RXF 393 renal, 68.6%; in the test with SF-268 CNS, 89.9%; in the test on SF-539 CNS, 87.3%; in the test on UACC-257 melanoma, 87.5%; in the test on M14 melanoma it was 92.5%. In addition, the growth with HCT-15 colon is 83.6%.

In the case of `CCCCCCOc1ccc(/C=N/NC(N)=S)cc1`, the growth with NCI-H23 lung is 54.3%; in the test on NCI-H226 lung, 66%; with NCI-H322M lung, 122%; with HOP-62 NSCLC, 100%; in the test on NCI-H460 lung, 92.6%; with NCI-H522 lung it was -64% (active). Besides, the growth in the test on A549/ATCC NSCLC is 88.3%; in the test with 786-0 renal, 9.39% (active); in the test with COLO 205 colon it was 50.2%; with DU-145 prostate, 71.9%; in the test on K-562 leukemia, 17.8%; with MALME-3M melanoma, 17.9%. Besides, the growth in the test on MDA-MB-231 breast was 29.5%; in the test with RXF 393 renal it was 22.6%; in the test with SF-268 CNS, 47.2%; in the test on SF-539 CNS, 16.5%; with UACC-257 melanoma it was 48.2%; in the test on M14 melanoma, 44.6%. Besides, the growth in the test on HCT-15 colon was 33.9%.

Consider `CCN(CC)c1ccc(C(O)C2=CC(=O)c3ccccc3C2=O)cc1` (configuration not stated), for which the growth with NCI-H23 lung was -2.03% (active); in the test on NCI-H226 lung it was 37.5%; in the test on NCI-H322M lung, 25.2%; with HOP-62 NSCLC, -12.7% (active); with NCI-H460 lung, 7.97% (active); in the test with NCI-H522 lung it was -62.2% (active). The growth with A549/ATCC NSCLC is 47.6%; in the test with 786-0 renal, 3.34% (active); in the test with COLO 205 colon it was 21.6%; with DU-145 prostate, 3.92% (active); in the test with K-562 leukemia it was 2.86% (active); in the test on MALME-3M melanoma it was -11.3% (active). Further, the growth with MDA-MB-231 breast is -51% (active); in the test on RXF 393 renal, -80.2% (active); with SF-268 CNS it was -30.9% (active); in the test with SF-539 CNS, -38.2% (active); with UACC-257 melanoma it was 9.28% (active); in the test on M14 melanoma, 13.8%. In addition, the growth in the test on HCT-15 colon is 30.3%.

Take `Clc1cccc(Cc2cn3cc(-c4ccccc4)nc3s2)c1`: the growth in the test on NCI-H23 lung was 62.6%; with NCI-H226 lung, 73%; with NCI-H322M lung, 63.5%; in the test on HOP-62 NSCLC, 69.7%; in the test on NCI-H460 lung, 16.5%; in the test with NCI-H522 lung it was 45.9%. Besides, the growth in the test on A549/ATCC NSCLC was 37.5%; in the test with 786-0 renal, 68.9%; in the test on COLO 205 colon it was -36.6% (active); in the test on DU-145 prostate it was 52.4%; with K-562 leukemia it was 21.1%; with MALME-3M melanoma, 85.5%. For the same compound, the growth in the test on MDA-MB-231 breast was 52.2%; in the test on RXF 393 renal, 94%; in the test on SF-268 CNS, 64.9%; with SF-539 CNS it was 41.6%; with UACC-257 melanoma, 37.4%; with M14 melanoma, 6.04% (active). Moreover, in the test with HCT-15 colon, the growth is 40.4%.

For `CN(C)c1nc(-c2ccco2)n2nc(-c3ccco3)cc2n1`, the growth was 87.9% in the test with NCI-H23 lung; 87.1% in the test on NCI-H226 lung; 94% with NCI-H322M lung; 90.6% with HOP-62 NSCLC; 95.5% in the test with NCI-H460 lung; 94.8% with NCI-H522 lung. Moreover, the growth is 92.9% with A549/ATCC NSCLC; 97.2% in the test on 786-0 renal; 116% in the test on COLO 205 colon; 121% in the test on DU-145 prostate; 101% in the test on K-562 leukemia; 131% with MALME-3M melanoma. The growth in the test with MDA-MB-231 breast was 74.2%; in the test on RXF 393 renal, 106%; in the test with SF-268 CNS, 118%; with SF-539 CNS, 94.7%; with UACC-257 melanoma it was 106%; with M14 melanoma, 99.7%. In the test on HCT-15 colon, the growth is 78.1%.
